Screening results (PubChem)
An excerpt weighted towards active compounds, which were near 7.1% of everything screened.
MARV entry inh – inhibitors of Marburg virus binding or entry into cells; Marburg virus pseudotype entry/binding inhibition, cell-based; Potency, µM (top dose mostly 49.2 µM), for inactives: at the highest dose activity change, negative = inhibition, most hits filed as inhibitors; 18,000 compounds, 6.5% hits
Lassa entry – Lassa virus entry inhibition; Lassa virus pseudotyped entry inhibition, cell-based qHTS; Potency, µM (doses to about 49.2 µM), without a hit: at the top dose activity change, negative = inhibition, actives largely listed as inhibitors; 18,000 compounds, 4.1% hits
* marks the source's active call; other numbers are inactive results; ! = a repeat was not active; [ ] = remark or other dose. The call rests on the fitted dose curve; tested in HEK293 cells. On the % scale 0 is the no-effect control and ±100 the full control effect; potency means the concentration at half of the fitted maximal effect.

Results for O=P(O)(O)C(O)(Cc1cccnc1)P(=O)(O)O ?
MARV entry inh: 17%; Lassa entry: 0%

How did N[C@H](C(=O)O)c1ccc(O)c(C(=O)O)c1 do in these assays?
MARV entry inh: 11%; Lassa entry: -3%

How did COC(=O)c1cn([C@@H]2C[C@@H](C(=O)Nc3cccc(SC)c3)N(C3CCCC3)C2)nn1 do in these assays?
MARV entry inh: -16%; Lassa entry: -18%

What do the screens show for `CCCCCCN1C[C@H](n2cc(C3CC3)nn2)[C@@H](O)C[C@H]1c1ccc(OC)cc1`?
MARV entry inh: -20%

Results for CC(=O)N[C@@H](C=O)[C@H](O)[C@H](O)[C@@H](O)CO ?
MARV entry inh: -8%; Lassa entry: -1%

How did c1ccc2c(c1)SCc1c-2[nH]c2ccccc12 do in these assays?
MARV entry inh: 11µM*; Lassa entry: inconclusive

How did Cc1nc(C)n(CC(=O)NCC2Cc3cc(-c4cccc(OC(F)(F)F)c4)ccc3O2)n1 (centres undefined) do in these assays?
MARV entry inh: 2%; Lassa entry: -19%

What do the screens show for `CC(C)[C@H](NC(=O)OCc1ccccc1)C(=O)N[C@H](C=O)Cc1ccccc1`?
MARV entry inh: inconclusive; Lassa entry: -5%

Results for CC(=O)O[C@H]1[C@H]2O[C@]23[C@@H]2CC[C@@H]4C[C@@H](O)CC[C@]4(C)[C@H]2CC[C@]3(C)[C@H]1c1ccc(=O)oc1 ?
MARV entry inh: 0.089µM*; Lassa entry: 0.2µM*

What do the screens show for `COC(=O)c1cc(CNC(=O)c2ccccc2)cc(NC(=O)c2ccccc2OC)c1`?
MARV entry inh: -15%; Lassa entry: inconclusive

What do the screens show for `C#CCN1C(=O)[C@]2(OCCC=C[C@H]2C)c2c(Br)cccc21`?
MARV entry inh: inconclusive; Lassa entry: 1%[8.59 µM]

Results for COc1cccc2c1C(=O)c1c(O)c3c(c(O)c1C2=O)C[C@@](O)(C(=O)CO)C[C@@H]3O[C@H]1C[C@H](N)[C@H](O)[C@H](C)O1 ?
MARV entry inh: 0.28µM*!; Lassa entry: 20µM*!

How did COCc1c(C(=O)NC2CCCCCC2)cnn1-c1nccc(-c2cc(C)sc2C)n1 do in these assays?
MARV entry inh: 24%; Lassa entry: 11%

Results for COc1cccc([C@@H]2Oc3ccc(OC)cc3C(=O)[C@@H]2O)c1 ?
MARV entry inh: -11%[8.59 µM]; Lassa entry: 92%[8.59 µM]

Results for CNc1ccc(-c2nc3ccccc3s2)cc1 ?
MARV entry inh: 7.1µM*; Lassa entry: 10µM*

How did O=c1n(-c2ccccc2)c(=O)n2n1CC[C@@H]1C(=NOC[C@@H](O)COCc3ccco3)[C@H]3O[C@H]3[C@@H](O)[C@H]12 do in these assays?
MARV entry inh: -23%[8.59 µM]; Lassa entry: -5%[8.59 µM]

What do the screens show for `S=C=Nc1cccc(NC(=S)NCCCCNC(=S)Nc2cccc(N=C=S)c2)c1`?
MARV entry inh: -9%; Lassa entry: -4%

What do the screens show for `Oc1ccc2c3c1O[C@H]1c4oc5ccccc5c4C[C@]4(O)[C@H](C2)N(CC2CC2)CC[C@@]314`?
MARV entry inh: 28µM*; Lassa entry: 28µM*

How did O=C1CCC(=O)N1CO do in these assays?
MARV entry inh: 27%; Lassa entry: 7%

What do the screens show for `Oc1ccc2c3c1O[C@H]1c4[nH]c5c(c4C[C@@]4(O)[C@@H](C2)N(CC2CC2)CC[C@]314)C[C@]1(O)[C@H]2Cc3ccc(O)c4c3[C@@]1(CCN2CC1CC1)[C@@H]5O4`?
MARV entry inh: 3%; Lassa entry: -10%

How did CNCCCCOc1ccccc1Cc1ccccc1 do in these assays?
MARV entry inh: 7.1µM*; Lassa entry: inconclusive

Results for Oc1cc(-c2nc3ccccc3s2)cc2c1OCCN(Cc1cccn1-c1ncccn1)C2 ?
MARV entry inh: -2%; Lassa entry: -29%

What do the screens show for `CSCC[C@H](N)C(=O)N[C@@H](CCCN=C(N)N)C(=O)N[C@@H](CC(C)C)C(=O)N[C@@H](Cc1ccccc1)C(=O)N[C@H](C(=O)O)C(C)C`?
MARV entry inh: -5%; Lassa entry: 6%

What do the screens show for `CC(C)NCC(O)COc1cccc2ccccc12` (centres undefined)?
MARV entry inh: 20µM*; Lassa entry: inconclusive

Results for C=C1C[C@H](OC(=O)C(C)(O)CCl)C2C(=C)C(=O)O[C@@H]2C2C1C[C@H](O)[C@]2(O)CCl (some centres undefined) ?
MARV entry inh: 20µM*; Lassa entry: inconclusive

How did CCc1ccc(OCc2ccccc2C(=O)Nc2ccc3nc(C)cc(N)c3c2)cc1 do in these assays?
MARV entry inh: 4µM*; Lassa entry: 7.1µM*

Results for Oc1cc(O)cc(/C=C/c2ccc(O)c(O)c2)c1 ?
MARV entry inh: 20µM*!; Lassa entry: 22µM*

How did CC(C)(C)NC[C@H](O)c1cc(Cl)c(N)c(Cl)c1 do in these assays?
MARV entry inh: -9%[17.8 µM]; Lassa entry: -4%[17.8 µM]

How did CCCCCCCC[N+](C)(C)CCCCCCCC do in these assays?
MARV entry inh: 16µM*; Lassa entry: inconclusive

What do the screens show for `O=C(O)[C@@H](O)[C@H](O)[C@H](O)[C@@H](O)C(=O)O`?
MARV entry inh: 5%; Lassa entry: -19%

Results for CCC(=O)NC[C@H](Cc1ccc(OCCc2nc(-c3ccccc3)oc2C)cc1)N/C(C)=C\C(=O)c1ccc(C(F)(F)F)cc1 ?
MARV entry inh: 23%; Lassa entry: -18%

Results for CCCC[C@]12Cc3c(ccc4ccccc34)[C@H](O1)c1c(cc(C)oc1=O)O2 ?
MARV entry inh: 34%[8.59 µM]; Lassa entry: 5%[8.59 µM]

Results for C/C=C/C/C=C/CCC(=O)[C@H]1O[C@H]1C(N)=O ?
MARV entry inh: 16µM*; Lassa entry: 16µM*

How did COc1ccc([C@]23Cc4cc(C#N)ccc4[C@H](O2)C2=C(CC4(CCCCC4)OC2=O)O3)cc1 do in these assays?
MARV entry inh: 1%[8.59 µM]; Lassa entry: -23%[8.59 µM]

Results for CCN(CC)c1ccc(C(=C2C=CC(=[N+](CC)CC)C=C2)c2ccccc2)cc1 ?
MARV entry inh: 0.28µM*; Lassa entry: 0.32µM*

What do the screens show for `CN(C)CC/C=C1\c2ccccc2COc2ccccc21`?
MARV entry inh: 10µM*; Lassa entry: -16%

How did N.N.O=C(O)C1(C(=O)O)CCC1.[Pt] do in these assays?
MARV entry inh: 2%; Lassa entry: -19%

How did CCCCCCCCOc1c(OC)cc(/C=C/C(=O)N2CCN(c3ccc(C)c(C)c3)CC2)cc1OC do in these assays?
MARV entry inh: 9%; Lassa entry: -20%
